Results from PubChem BioAssay AID1159580 (chemical genetic matrix, 2015).
In all, about 5,500 compounds went through this assay and about 2,000 (36%) were called active. Roughly 18% stayed inconclusive and do not appear here. Rule as the data show it: active = normalized growth mostly below about 0.91 (no sharp cut-off); inconclusive = no clear call, values can overlap the other calls; inactive = mostly above about 0.92. The list shows a part of the results.

Test: chemical genetic growth profiling, strain panel (AID 1159580);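 also: tested at 20 µM; growth read once vehicle control cultures reached saturation at 30 °C; 1 = growth at the plate median or of vehicle wells; lower values mean less growth of the strain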
Conditions: growth OD

Measured: normalized growth

Nc1ccc(N=Nc2ccccc2)c(N)n1
active: S. cerevisiae deletion strains, locus YKL160W, strain elf1, hits give low values 0.772 | S. cerevisiae deletion strains, locus YKR001C, strain vps1, hits give low values 0.885 | S. cerevisiae deletion strains, locus YLL001W, strain dnm1, hits give low values 0.8 | S. cerevisiae deletion strains, locus YLL026W, hits give low values 0.825 | S. cerevisiae deletion strains, locus YLL041C, strain sdh2, hits give low values 0.896 | S. cerevisiae deletion strains, locus YLR027C, strain aat2, hits give low values 0.802 | S. cerevisiae deletion strains, locus YLR039C, strain RIC1, hits give low values 0.596 | S. cerevisiae deletion strains, locus YLR221C, strain rsa3, hits give low values 0.7 | S. cerevisiae deletion strains, locus YLR258W, strain gsy2, hits give low values 0.771 | S. cerevisiae deletion strains, locus YLR262C, strain YPT6 (second series), hits give low values 0.351 | S. cerevisiae deletion strains, locus YLR262C, strain YPT6, hits give low values 0.574 | S. cerevisiae deletion strains, locus YLR320W, strain mms22, hits give low values 0.429 | S. cerevisiae deletion strains, locus YLR342W, strain FKS1, hits give low values 0.861 | S. cerevisiae deletion strains, locus YML120C, strain ndi1, hits give low values 0.79 | S. cerevisiae deletion strains, locus YMR058W, strain fet3, hits give low values 0.716 | S. cerevisiae deletion strains, locus YMR205C, strain PFK2, hits give low values 0.568 | S. cerevisiae deletion strains, locus YNL071W, strain lat1, hits give low values 0.261 | S. cerevisiae deletion strains, locus YNL209W, strain ssb2, hits give low values 0.791 | S. cerevisiae deletion strains, locus YNL248C, strain rpa49, hits give low values 0.814 | S. cerevisiae deletion strains, locus YNL307C, strain MCK1, hits give low values 0.798 | S. cerevisiae deletion strains, locus YOL006C, strain TOP1, hits give low values 0.332 | S. cerevisiae deletion strains, locus YOR001W, strain rrp6, hits give low values 0.753 | S. cerevisiae deletion strains, locus YOR070C, strain gyp1, hits give low values 0.774 | S. cerevisiae deletion strains, locus YOR083W, strain WHI5, hits give low values 0.784 | S. cerevisiae deletion strains, locus YOR106W, strain vam3, hits give low values 0.563 | S. cerevisiae deletion strains, locus YOR265W, strain rbl2, hits give low values 0.903 | S. cerevisiae deletion strains, locus YOR270C, strain vph1, hits give low values 0.243 | S. cerevisiae deletion strains, locus YOR290C, strain snf2, hits give low values 0.782 | S. cerevisiae deletion strains, locus YPL051W, strain arl3, hits give low values 0.554 | S. cerevisiae deletion strains, locus YPL078C, strain atp4, hits give low values 0.741 | S. cerevisiae deletion strains, locus YPL240C, strain hsp82, hits give low values 0.849
inactive: S. cerevisiae deletion strains, locus YJR075W, strain HOC1, hits give low values 0.991 | S. cerevisiae deletion strains, locus YKL009W, strain mrt4, hits give low values 0.933 | S. cerevisiae deletion strains, locus YKL068W, hits give low values 1.02 | S. cerevisiae deletion strains, locus YKL085W, strain MDH1 (second series), hits give low values 1.01 | S. cerevisiae deletion strains, locus YKL085W, strain MDH1, hits give low values 1.01 | S. cerevisiae deletion strains, locus YKL190W, strain CNB1, hits give low values 1 | S. cerevisiae deletion strains, locus YKR026C, strain gcn3, hits give low values 0.969 | S. cerevisiae deletion strains, locus YKR091W, strain srl3, hits give low values 0.959 | S. cerevisiae deletion strains, locus YLR058C, strain SHM2, hits give low values 1 | S. cerevisiae deletion strains, locus YLR102C, strain apc9, hits give low values 1.02 | S. cerevisiae deletion strains, locus YLR113W, strain HOG1, hits give low values 0.997 | S. cerevisiae deletion strains, locus YLR268W, strain sec22, hits give low values 0.982 | S. cerevisiae deletion strains, locus YLR330W, strain CHS5, hits give low values 0.992 | S. cerevisiae deletion strains, locus YLR342W, strain FKS1 (second series), hits give low values 0.916 | S. cerevisiae deletion strains, locus YLR357W, strain rsc2, hits give low values 1.04 | S. cerevisiae deletion strains, locus YLR370C, strain arc18, hits give low values 0.946 | S. cerevisiae deletion strains, locus YLR371W, strain rom2, hits give low values 1.03 | S. cerevisiae deletion strains, locus YLR384C, strain iki3, hits give low values 0.972 | S. cerevisiae deletion strains, locus YLR418C, strain cdc73, hits give low values 0.881 | S. cerevisiae deletion strains, locus YML016C, strain PPZ1, hits give low values 0.987 | S. cerevisiae deletion strains, locus YML032C, strain rad52, hits give low values 0.938 | S. cerevisiae deletion strains, locus YML124C, strain tub3, hits give low values 1.02 | S. cerevisiae deletion strains, locus YMR078C, strain ctf18, hits give low values 1.01 | S. cerevisiae deletion strains, locus YMR125W, strain sto1, hits give low values 0.962 | S. cerevisiae deletion strains, locus YMR129W, hits give low values 0.978 | S. cerevisiae deletion strains, locus YMR223W, strain ubp8, hits give low values 0.92 | S. cerevisiae deletion strains, locus YMR231W, strain pep5, hits give low values 0.971 | S. cerevisiae deletion strains, locus YMR263W, strain SAP30, hits give low values 0.927 | S. cerevisiae deletion strains, locus YMR307W, strain GAS1, hits give low values 1.21 | S. cerevisiae deletion strains, locus YNL067W, strain RPL9B, hits give low values 0.922 | S. cerevisiae deletion strains, locus YNL128W, strain TEP1, hits give low values 0.966 | S. cerevisiae deletion strains, locus YNL153C, strain GIM3, hits give low values 0.975 | S. cerevisiae deletion strains, locus YNL183C, strain NPR1, hits give low values 0.934 | S. cerevisiae deletion strains, locus YNL233W, strain BNI4, hits give low values 0.937 | S. cerevisiae deletion strains, locus YNL250W, strain rad50, hits give low values 1.02 | S. cerevisiae deletion strains, locus YNL271C, strain bni1, hits give low values 0.995 | S. cerevisiae deletion strains, locus YNL298W, strain CLA4, hits give low values 0.928 | S. cerevisiae deletion strains, locus YNL322C, strain KRE1 (second series), hits give low values 1.03 | S. cerevisiae deletion strains, locus YNL322C, strain KRE1, hits give low values 1.01 | S. cerevisiae deletion strains, locus YNR049C, strain mso1, hits give low values 0.965 | S. cerevisiae deletion strains, locus YNR052C, strain pop2, hits give low values 0.936 | S. cerevisiae deletion strains, locus YOL012C, strain htz1 1.24 | S. cerevisiae deletion strains, locus YOL147C, strain pex11, hits give low values 0.982 | S. cerevisiae deletion strains, locus YOR061W, strain CKA2, hits give low values 0.995 | S. cerevisiae deletion strains, locus YOR069W, strain VPS5, hits give low values 0.998 | S. cerevisiae deletion strains, locus YOR080W, strain dia2, hits give low values 0.967 | S. cerevisiae deletion strains, locus YOR136W, strain idh2, hits give low values 1.01 | S. cerevisiae deletion strains, locus YOR144C, strain elg1, hits give low values 1.01 | S. cerevisiae deletion strains, locus YOR184W, strain ser1, hits give low values 1.02 | S. cerevisiae deletion strains, locus YOR231W, strain MKK1, hits give low values 0.942 | S. cerevisiae deletion strains, locus YOR316C, strain cot1, hits give low values 1.02 | S. cerevisiae deletion strains, locus YPL055C, strain LGE1, hits give low values 0.934 | S. cerevisiae deletion strains, locus YPL106C, strain sse1, hits give low values 0.978 | S. cerevisiae deletion strains, locus YPL241C, strain CIN2, hits give low values 0.998 | S. cerevisiae deletion strains, locus YPL256C, strain CLN2, hits give low values 0.962 | S. cerevisiae deletion strains, locus YPR119W, strain clb2, hits give low values 1.02 | S. cerevisiae deletion strains, locus YPR141C, strain kar3, hits give low values 1.04 | S. cerevisiae deletion strains, locus YPR163C, strain tif3, hits give low values 0.952 | S. cerevisiae deletion strains, locus YPR167C, strain met16, hits give low values 1.02 | S. cerevisiae deletion strains, strain wtn01, hits give low values 0.964 | S. cerevisiae strains, strain wild type, hits give low values 0.987
